From PubChem BioAssay (NCI)
The panel holds about 83,000 compounds, 20% with a hit somewhere; the sample as a whole holds those more often.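 Activity criterion: percent growth below 10, measured after cells in 96-well plates were exposed to a single compound concentration for 48 hours.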 The source made the active and inactive calls.

Experiments:
Test in all cases: NCI-60 one-dose screen, 48 h (100 = growth as untreated, 0 = no growth, -100 = all killed)
Details in all cases: 10 µM unless noted
[1] = system: T-47D breast
[2] = system: BT-549 breast
[3] = system: MDA-MB-435 melanoma
[4] = system: SW-620 colon
[5] = system: MCF7 breast
[6] = system: HCT-116 colon
[7] = system: HCC-2998 colon
[8] = system: KM12 colon

Measured: growth

N=C(N)c1ccc(-c2ccc(-c3cc(Cl)cc(Cl)c3)s2)nc1
active: [4] -59.2% | [5] -47% | [6] -73.6% | [8] -75.3%
inactive: [1] 84.2% | [2] 97.5% | [3] 44.6% | [7] 28.1%

CN(C)CCCNC(=O)c1cncnc1Nc1ccc(OCc2cccc(F)c2)c(Cl)c1
inactive: [2] 53.6%
active: [1] -17% | [3] -88.6% | [4] -67.7% | [5] -44% | [6] -82% | [7] 6.05% | [8] -32.1%

Cn1cc(-c2csc(-c3c[nH]c4ccc(F)cc34)n2)c2ccnc(Cl)c21
inactive: [1] 24.3% | [2] 78.2% | [3] 88.2% | [4] 41.5% | [5] 59.5% | [6] 61.2% | [7] 70.8% | [8] 55.1%

CC(C)=CCNc1ncnc2c1ncn2C1OC(CO)C(O)C1O (stereo not given)
inactive: [3] 23.9% [1 mM] | [8] 10.6% [1 mM]
active: [1] -57% [1 mM] | [2] -51.7% [1 mM] | [4] -2.16% [1 mM] | [5] -60.7% [1 mM] | [6] -13.7% [1 mM] | [7] -62.5% [1 mM]

NC(N)=NS(=O)(=O)c1ccc(NC2=C(I)C(=O)c3ncccc3C2=O)cc1
inactive: [1] 106% | [2] 108% | [3] 109% | [4] 91.1% | [5] 97.9% | [6] 102% | [7] 111% | [8] 105%

O=C(Cc1ccccc1)Nc1cccc(N=Cc2ccccc2O)c1
inactive: [1] 91.8% | [2] 115% | [3] 97.8% | [4] 109% | [5] 94.4% | [6] 108% | [7] 106% | [8] 98.1%

C[C@H](CCCC(=O)NCC#CCN1CCN(C)CC1)[C@H]1CC[C@H]2[C@@H]3CC[C@@H]4CC(=O)CC[C@]4(C)[C@H]3CC[C@]12C
inactive: [1] 101% | [2] 76.8% | [3] 95.5% | [4] 98.7% | [5] 79.7% | [6] 68.2% | [7] 104% | [8] 99.8%

CCN1C(=O)N(CC)C2C1N=C(SCc1ccc(Cl)cc1)N2/N=C/C=C/c1ccccc1OC (stereo not given)
active: [3] -16.9%
inactive: [1] 41.6% | [2] 106% | [4] 74.8% | [5] 13.5% | [6] 37% | [7] 85.9% | [8] 64.6%

N#CSc1c[nH]c2cccc(/C=C/C(=O)/C=C(O)/C=C/c3cccc4[nH]cc(SC#N)c34)c12
active: [1] -10.5% | [2] -23.7% | [3] -83.8% | [4] -43% | [5] -41.6% | [6] -92% | [7] -57.8% | [8] -16.9%

COc1ccc2c(c1)c(-c1nc(-c3c[nH]c4ncccc34)cs1)cn2CCO
inactive: [1] 23.4% | [2] 41.7% | [3] 66.5% | [4] 63.1% | [5] 20.1% | [6] 50.9% | [7] 58.9% | [8] 20.7%

CCc1n(Cc2ccc3ccccc3n2)cc[n+]1Cc1ccc2ccccc2n1
inactive: [2] 13.4% | [3] 14% | [4] 38.5% | [5] 13.5% | [6] 35% | [7] 27.3% | [8] 12.2%
active: [1] -3.68%

C[C@]1(O)CC(=O)[C@]2(O)C3=C(C=C[C@]2(O)C1)C(=O)c1c(O)cccc1C3=O
active: [1] -45.5% | [3] -79.8% | [4] -55.5% | [5] -60.2% | [6] -32.1%
inactive: [2] 45.2% | [7] 94.7% | [8] 77.8%

COc1ccc(/C=C2\COc3ccc(O)cc3C2=O)cc1
inactive: [1] 87.9% | [2] 87.8% | [3] 78.7% | [4] 84.6% | [5] 15.4% | [6] 77.7% | [7] 103% | [8] 58%

O=C(CSc1nnc(-c2cc(-c3ccccc3)nc3ccccc23)n1-c1ccccc1)Nc1ccc(C(=O)/C=C/c2ccc(Cl)cc2)cc1
inactive: [1] 73.8% | [2] 92.4% | [3] 96.5% | [4] 93.3% | [5] 78.5% | [6] 86.5% | [7] 100% | [8] 75.4%

Cc1ccc(C(=O)c2ccc(CC(=O)N=Nc3c(O)[nH]c4ccc(Br)cc34)n2C)cc1
inactive: [1] 74.5% | [2] 100% | [3] 98.7% | [4] 91.2% | [5] 86.9% | [6] 86% | [7] 124% | [8] 97.9%

CCCn1nc(C(=O)N(C)Cc2ccccc2)c2c1CCC(N1CCc3ccccc31)C2 (stereo not given)
inactive: [1] 108% | [2] 94.8% | [3] 106% | [4] 104% | [5] 85.3% | [6] 77.8% | [7] 116% | [8] 106%

NC1=Nc2cc(OCCCCN3Cc4ccccc4C3)c(OCC3CC3)cc2C12CCCC2
inactive: [2] 82.2% | [5] 10.6% | [6] 11.3% | [8] 46.5%
active: [1] -46.9% | [3] 5.33% | [4] 3.2% | [7] -58.2%

COc1ccc(-c2n[nH]c(=O)c3nc(NC(=S)Nc4ccc(Oc5ccccc5)cc4)sc23)cc1
inactive: [1] 81.9% | [2] 108% | [3] 97.3% | [4] 96.8% | [5] 96.8% | [6] 91.1% | [7] 105% | [8] 93.8%

N#Cc1c(-c2ccccc2)nc(SCC(O)CN2CCOCC2)nc1N1CCOCC1 (stereo not given)
inactive: [1] 26% | [2] 29.5% | [3] 53% | [4] 78.6% | [6] 57.5% | [7] 72.9% | [8] 69.1%
active: [5] 4.99%

CCOC(=O)C#Cc1c(C(=O)OCC)nnn1Cc1ccc(C(F)(F)F)cc1
active: [4] -23.9% | [5] 1.53%
inactive: [1] 31.8% | [2] 63.1% | [3] 63.8% | [6] 31.1% | [7] 102% | [8] 89.4%

C=C1C(=O)O[C@H]2[C@H]1CC/C(COC(=O)c1cc3cc(Cl)ccc3[nH]1)=C\CC[C@@]1(C)O[C@@H]21
active: [1] -68.2% | [2] -47.4% | [3] -91.7% | [4] -53.1% | [5] -71.7% | [6] -70.4% | [7] -70.5% | [8] -59.8%

CC/C=C\CCC/C=C1/C(=O)C=C[C@@H]1C/C=C\CCCC(=O)OC
active: [2] -25% | [3] -22.3% | [4] 3.05% | [6] -52.4% | [7] 8.12% | [8] -20.6%
inactive: [1] 34.4% | [5] 17%

Cc1ccc(-c2nc3nc(-c4ccccc4)nc(N4CCCN(S(C)(=O)=O)CC4)c3o2)cc1
inactive: [1] 92.1% | [2] 94.2% | [3] 34.5% | [4] 44.1% | [5] 65.1% | [6] 24.4% | [7] 96.6% | [8] 86.8%

COc1ccc(C(O)c2cc3c(N)c(C(=O)Nc4cccc(Cl)c4C)sc3nc2C)cc1 (stereo not given)
inactive: [1] 30.5% | [2] 17.7% | [4] 17.9% | [5] 17%
active: [3] -29.5% | [6] 6.73% | [7] 5.81% | [8] 6.49%

O=C(c1c[nH]c2ccccc12)c1n[nH]c(=S)n1-c1cccc(Br)c1
inactive: [1] 26.1% | [2] 120% | [3] 102% | [4] 94.6% | [5] 33.4% | [6] 89.7% | [7] 38.8% | [8] 50.7%

C#CCOc1cccc(-c2ncnc3cc(NC(=O)C=C)ccc23)c1
inactive: [1] 37.6% | [2] 43.5% | [3] 30% | [4] 21.4% | [5] 13.5% | [6] 27.2% | [7] 91.5% | [8] 31.1%

O=C1c2ccccc2C(=O)C1c1ccc(Br)cc1
inactive: [1] 108% | [2] 101% | [3] 97.9% | [4] 99.9% | [5] 87.7% | [6] 92.4% | [7] 98% | [8] 107%

CCO/C=N/C1=C(C#N)C(c2ccc(F)cc2)c2sc3c(F)cccc3c2O1 (stereo not given)
active: [3] -23.7%
inactive: [1] 40.6% | [2] 48.5% | [4] 20.6% | [5] 15.7% | [6] 39% | [7] 77% | [8] 32.5%

Oc1ccc(/C=C/c2ccc(O)cc2)cc1
inactive: [1] 69% | [2] 18.7% | [3] 52.8% | [4] 65.4% | [5] 33.1% | [6] 47% | [7] 96.4% | [8] 45.5%

O=C(Nc1ccccc1N1CCCC1=O)c1oc2ccc(F)cc2c1-c1cnn(-c2ccccc2)c1
inactive: [1] 35.4% [50 µM] | [2] 56.7% [50 µM] | [3] 62.2% [50 µM] | [4] 75.4% [50 µM] | [5] 43.8% [50 µM] | [6] 23.8% [50 µM] | [7] 90.5% [50 µM] | [8] 47.4% [50 µM]
